8 molecules from PubChem BioAssay (NCI) can be followed below.

Assay in all cases: NCI-60 one-dose screen, 48 h (100 = growth as untreated, 0 = no growth, -100 = all killed)
Conditions in all cases: 10 µM unless noted

Assay [1] deals with SK-MEL-2 melanoma.
Assay [2] deals with EKVX NSCLC.
In assay [3] the test system is SN12C renal.
Assay [4] relates to UO-31 renal.
The subject of assay [5] is TK-10 renal.
Assay [6] has as its system ACHN renal.
The test system of assay [7] is CAKI-1 renal.
In assay [8] the test system is A498 renal.
The subject of assay [9] is CCRF-CEM leukemia.
The subject of assay [10] is MOLT-4 leukemia.
The subject of assay [11] is SR leukemia.
In assay [12] the test system is RPMI-8226 leukemia.
The test system of assay [13] is OVCAR-8 ovarian.
Assay [14] has as its system OVCAR-5 ovarian.
Assay [15] has as its system OVCAR-4 ovarian.
In assay [16] the test system is SK-OV-3 ovarian.
In assay [17] the test system is IGROV1 ovarian.
Assay [18] has as its system OVCAR-3 ovarian.
Assay [19] relates to HS 578T breast.
Assay [20] concerns NCI/ADR-RES ovarian.

The panel holds about 83,000 compounds, 20% with a hit somewhere; the sample as a whole holds those more often.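 Compound tested at a single concentration for 48 hours in 96-well plates; a percent growth value below 10 was scored as active.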 Unmarked numbers belong to inactive results. Calls of active or inactive are those of the source.

For `COc1ccc(C2=NNC(c3ccc(Oc4nc5c(c(=O)n(C)c(=O)n5C)n4C)c(OC)c3)C2)cc1` (stereo not drawn), the growth was 99.4% in [1]; 97.7% in [2]; 85.2% in assay [3]; 81.2% in assay [4]; 107% in assay [5]; 93.7% in assay [6]. The growth was 102% in assay [7]; 91.9% in [8]; 82.8% in assay [9]; 76% in [10]; 62.7% in assay [11]; 80.4% in assay [12]. Besides, the growth is 94.4% in assay [13]; 102% in [14]; 98.1% in [15]; 117% in [16]; 105% in assay [17]; 108% in assay [18]. For the same molecule, the figures for the growth in assay [19] and in [20] were 89.4% and 87.2%, respectively.

`CCSc1cnnc2ccccc12`: the growth in [1] was 115%; in [2], 98.9%; in assay [3] it was 103%; in [4], 94.3%; in [5] it was 116%; in [6] it was 95.1%. For the same molecule, the growth in [7] is 95.3%; in assay [8], 89.3%; in assay [9], 97.2%; in [10], 89.7%; in [11], 94.2%; in [12] it was 111%. Further, the growth is 104% in assay [13]; 103% in assay [14]; 103% in assay [15]; 109% in assay [16]; 128% in assay [17]; 121% in assay [18]. For the same molecule, the growth in [19] is 117%.

As to `COc1cc(C2CC(c3ccc(Cl)cc3)=NN2C=O)ccc1Oc1ccnc2cc(Cl)ccc12` (stereo not drawn), the growth in assay [1] was 86.7%; in [2], 59%; in assay [3], 77.3%; in [4] it was 80.8%; in assay [5], 83%; in assay [6] it was 41%. The growth in assay [7] was 58.5%; in [8], 62.6%; in assay [9], 68.8%; in [10], 62%; in assay [11], 63.2%; in assay [12], 65.1%. In addition, the growth in [13] was 44.6%; in assay [14], 92.7%; in assay [15], 28.1%; in assay [16] it was 60%; in [17], 97%; in assay [18], 73.4%. Moreover, in assay [19], the growth was 35.5%.

For `COc1cc(C)c(Cl)cc1C1=NN(c2ccc(S(N)(=O)=O)cc2)C(/C=C/c2ccccc2)C1` (stereo not drawn), the growth in assay [1] is 74.6%; in assay [2] it was 49.3%; in [3], 20.6%; in assay [4], 44.9%; in assay [5], 46%; in assay [6] it was 15%. The growth in assay [7] is 59.5%; in assay [8], 64.4%; in assay [9], 54.5%; in assay [10], 49.9%; in assay [11], 66.7%; in [12] it was 35.8%. For the same molecule, the growth in [13] is 31.7%; in assay [14], 104%; in assay [15] it was 28.1%; in assay [16], 88.8%; in [17] it was 45.8%; in assay [18] it was 51.7%. Moreover, the growth in assay [19] is 86.8%.

As for `COc1cc(/C=C/c2cc(/C=C/c3ccc(O)c(OC)c3)n(C(=O)Nc3ccc(F)c(Cl)c3)n2)ccc1O`, the growth in assay [1] was -25% (active); in [2], -17.7% (active); in assay [3], 2.06% (active); in assay [4] it was -17% (active); in assay [5] it was 24%; in [6], 5.73% (active). Besides, the growth in [7] was -39.1% (active); in assay [8], -13.6% (active); in assay [9] it was 0.872% (active); in [10], -17.7% (active); in assay [11], 1.44% (active); in [12], -11.3% (active). Besides, the growth in assay [13] was -44% (active); in assay [14], 0.879% (active); in [15], 9.26% (active); in assay [16], -31.2% (active); in assay [17], 4.57% (active); in assay [18] it was -26.4% (active). For the same molecule, in assay [19], the growth is -12.9% (active).

Turning to `Cc1cc(-c2ccc(N=Nc3c(S(=O)(=O)O)cc4cc(S(=O)(=O)O)cc(O)c4c3O)c(C)c2)ccc1N=Nc1c(S(=O)(=O)O)cc2cc(S(=O)(=O)O)cc(O)c2c1O`, the growth was 90.6% in assay [1]; 79.6% in assay [2]; 116% in [3]; 73.9% in [4]; 115% in assay [5]; 101% in [6]. For the same molecule, the growth in [7] was 78.1%; in assay [8], 122%; in assay [9], 102%; in [10] it was 127%; in assay [11] it was 148%; in assay [12] it was 114%. For the same molecule, the growth is 99.5% in assay [13]; 99.4% in assay [14]; 103% in assay [15]; 88.9% in assay [16]; 80.6% in [17]; 120% in [18]. In addition, the growth in assay [19] was 78.6%.

As for `CC(=O)c1ccc(Br)c([N+](=O)[O-])c1`, the growth in assay [1] was 102%; in assay [2], 104%; in [3] it was 104%; in assay [4] it was 90.7%; in assay [5], 91.5%; in assay [6] it was 111%. For the same molecule, the growth in assay [7] is -7.58% (active); in [8], 76.9%; in assay [9], 98.1%; in assay [10], 96.8%; in assay [11], 94.5%; in assay [12], 96.6%. For the same molecule, the growth in assay [13] is 107%; in [14] it was 119%; in [15], 114%; in [16] it was 109%; in assay [17], 109%; in assay [18] it was 124%. In assay [19], the growth was 90.7%.

On to `COc1ccc(CNc2c3ccccc3nc3ccccc23)cc1F`, for which the growth in [1] is 45.1%; in [2] it was 26.1%; in [3], 25.9%; in assay [4], 13.5%; in [5], 36.1%; in assay [6], 10.9%. Moreover, the growth in [7] is 21.3%; in assay [8], -6.26% (active); in assay [9], 29.6%; in assay [10], 8.92% (active); in assay [11], 4.85% (active); in assay [12], -5.78% (active). Moreover, the growth was 29.4% in assay [13]; 36.9% in assay [14]; 26.1% in assay [15]; 48.1% in assay [16]; 15.8% in assay [17]; 52.2% in [18]. Also, the growth in assay [19] is 45.5%.
